{"source": "the supplement of paper PMC10338343", "note": "± gives the standard deviation.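 Note: 1 nM active piRISC with 0.1 nM target library at 33 °C single turnover.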"}
{"system": "MILI (PIWIL2) piRISC loaded with piRNA #1 (26 nt)", "assay": "pre-steady-state target cleavage rate (min^-1); guide: piRNA #1 5'p-UGAGGUAGUAGGUUGUAUAGUAUCCA; MIWI and MILI are mouse PIWI proteins and EfPiwi is from a freshwater sponge; tags in brackets are library labels; higher = faster piRNA-guided slicing of the target", "conditions": "auxiliary factor: 500 nM mouse GTSF1", "outline": "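For Cleave-'n-Seq, a transcribed, DNA-blocked target RNA library […] met 1 nM active affinity-purified piRISC with one synthetic guide at 33 °C for 0–8 or 0–960 min in HEPES–potassium acetate buffer, with or without 500 nM GTSF1 partner protein. Uncleaved targets were sequenced and normalised to depth and weakly complementary targets, with three trials pooled and k3 capped at 0.0001 min^-1. A burst-and-steady-state fit supplied the pre-steady-state cleavage rate.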"}
{"sequence": "GGAGUCGAUACUAAACAACCUACUACCUCA", "pre-steady-state target cleavage rate": "0.183 ± 0.015"}
{"sequence": "GGAGUGGAAACUAUAGAACCUACUACCUCA", "pre-steady-state target cleavage rate": "0.204 ± 0.014"}
{"sequence": "GGAGACCUAUGAUAUCAACCUACAACGUCA", "pre-steady-state target cleavage rate": "< 0.0001"}
{"sequence": "GGAGACCUUACUAUACAACCUAGAUCCUCA", "pre-steady-state target cleavage rate": "0.00967 ± 0.0031"}
{"sequence": "GGAGACCUAUGUAUAGAACGUACUACCUCA", "pre-steady-state target cleavage rate": "0.00362 ± 0.0018"}
{"sequence": "GGAGACCUAUCUAUACAUCCUACUUCCUCA", "pre-steady-state target cleavage rate": "0.107 ± 0.019"}
{"sequence": "GGAGAGGAUUCUAUACAACCUACUAGCUCA", "pre-steady-state target cleavage rate": "0.0566 ± 0.01"}
{"sequence": "GGAGACGAUCACUAUACAACCUACUACCUCA", "pre-steady-state target cleavage rate": "0.131 ± 0.019"}
{"sequence": "GGAGACCUAUGAAUACAACCUACUAGCCUCA", "pre-steady-state target cleavage rate": "0.00742 ± 0.0038"}
{"sequence": "GGAGACCUAUGUAUACAACCUACUUGCUCA", "pre-steady-state target cleavage rate": "0.0104 ± 0.0037"}
{"sequence": "GGAGACCAUUCUAUUCAACCUACUACCUCA", "pre-steady-state target cleavage rate": "0.102 ± 0.012"}
{"sequence": "GGAGAGGAUACUUUUCAACCUACUACCUCA", "pre-steady-state target cleavage rate": "0.145 ± 0.011"}
{"sequence": "GGAGACCAUACAUUACAACCUACUACCUCA", "pre-steady-state target cleavage rate": "0.0869 ± 0.014"}
{"sequence": "GGAGACCUAACAAUACAACGUACUACCUCA", "pre-steady-state target cleavage rate": "0.00908 ± 0.0045"}
{"sequence": "GGAGACGAUACUAUAAACCUACUACCUCA", "pre-steady-state target cleavage rate": "0.0257 ± 0.0077"}
{"sequence": "GGAGACCUAUCUAUACUUGCUACUACCUCA", "pre-steady-state target cleavage rate": "0.0151 ± 0.0031"}
{"sequence": "GGAGACCUUACUAUACAACCUACAUGCUCA", "pre-steady-state target cleavage rate": "0.0591 ± 0.012"}
{"sequence": "GGAGACCUAUCUUUACAACCAACUACCUCA", "pre-steady-state target cleavage rate": "0.0039 ± 0.0033"}
{"sequence": "GGAGACCUAUGAUUACAAGCUAGUACCUCA", "pre-steady-state target cleavage rate": "0.0146 ± 0.006"}
{"sequence": "GGAGACCUAUGAAUACUACCUACUUCCUCA", "pre-steady-state target cleavage rate": "0.0037 ± 0.0024"}
{"sequence": "GGAGACCUAUGAAUUACAACCUACUACCUCA", "pre-steady-state target cleavage rate": "0.00427 ± 0.0021"}
{"sequence": "GGAGACCUAUGAUUCACAACCUACUACCUCA", "pre-steady-state target cleavage rate": "0.00321 ± 0.0032"}
{"sequence": "GGAGACCUUACUAUACAUGGUACUACCUCA", "pre-steady-state target cleavage rate": "0.00395 ± 0.0029"}
{"sequence": "GGAGACCUAUGAAUACAACCUACUUCCUCA", "pre-steady-state target cleavage rate": "0.00371 ± 0.0019"}
{"sequence": "GGAGAGGAUACUAUACUACCUUCUACCUCA", "pre-steady-state target cleavage rate": "0.0158 ± 0.0024"}
{"sequence": "GGAGACCUAACUAGACAACCUACUACCUCA", "pre-steady-state target cleavage rate": "0.0997 ± 0.02"}
{"sequence": "GGAGACCUUACUAUUGUACCUACUACCUCA", "pre-steady-state target cleavage rate": "0.0232 ± 0.0049"}
{"sequence": "GGAGACCUAUGAUAUGUUCCUACUACACUCA", "pre-steady-state target cleavage rate": "< 0.0001"}
{"sequence": "GGAGACCUAUCUAUAAAACCUACUACCUCA", "pre-steady-state target cleavage rate": "0.0877 ± 0.013"}
{"sequence": "GGAGAGCAUACUAUACAACCUACUUCCUCA", "pre-steady-state target cleavage rate": "0.0809 ± 0.025"}
{"sequence": "GGAGACCUAUGUAUACAACCUAACUACCUCA", "pre-steady-state target cleavage rate": "0.00595 ± 0.0023"}
{"sequence": "GGAGACGAUAGUAUAGAACCUACUACCUCA", "pre-steady-state target cleavage rate": "0.158 ± 0.013"}
{"sequence": "GGAGACCUAUGAAUACAACGUACUACCUCA", "pre-steady-state target cleavage rate": "0.00541 ± 0.0019"}
{"sequence": "GGAGACCAUACUAAACAACCUACUUCCUCA", "pre-steady-state target cleavage rate": "0.068 ± 0.011"}
{"sequence": "GGAGACGAUACUAUACAAGCUACUACCUGA", "pre-steady-state target cleavage rate": "0.202 ± 0.022"}
{"sequence": "GGAGACGAUACUAUAGAACCUACUACCACA", "pre-steady-state target cleavage rate": "0.0976 ± 0.015"}
{"sequence": "GGAGACCUAUGAAUACAACCUACUACUCUCA", "pre-steady-state target cleavage rate": "0.00959 ± 0.002"}
{"sequence": "GGAGAGGAUUCUAUAGAACCUACUACCUCA", "pre-steady-state target cleavage rate": "0.157 ± 0.011"}
{"sequence": "GGAGACCUAUCUAUACAAGCUACUACCUCA", "pre-steady-state target cleavage rate": "0.193 ± 0.017"}
{"sequence": "GGAGACCAUACAAUACAACCUUCUACCUCA", "pre-steady-state target cleavage rate": "0.012 ± 0.0035"}
